BoNT F protease: BoNT/F light chain protease inhibitors, primary screen, biochemical, flow cytometry, MLPCN library; Botulinum neurotoxin type F light chain protease (Clostridium botulinum); inhibition, % at 10 µM; Multiplex microsphere protease cleavage assay; 360,000 tested, 0.22% active; in the data active means inhibition above about 35%, passing the limit was not always enough; further: plate controls were buffer without enzyme for full effect and enzyme alone for no effect
BoNT A protease: BoNT/A light chain protease inhibitors, primary screen, biochemical, flow cytometry, MLPCN library; Botulinum neurotoxin type A light chain protease (Clostridium botulinum A str. ATCC 3502); multiplex microsphere protease substrate cleavage; inhibition, % at 10 µM; 360,000 tested, 0.17% active; AID 588499, 2011; further: plate controls were buffer without enzyme for full effect and enzyme alone for no effect
Mtb FBA inh: Mtb FBA enzyme inhibitors, primary screen, biochemical, fluorescence, strain H37Rv | inhibition, % at 1 µM | Fructose-bisphosphate aldolase (Mycobacterium tuberculosis (strain ATCC 25618 / H37Rv)), … | 360,000 tested, 2.3% active | AID 588726, 2011 | purified M. tuberculosis FBA, fluorescence read-out; in the data active means inhibition above about 27%;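 further: 0% = vehicle and 100% = reference inhibitor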
Target sequence (P9WQA3 whole entry, looked up): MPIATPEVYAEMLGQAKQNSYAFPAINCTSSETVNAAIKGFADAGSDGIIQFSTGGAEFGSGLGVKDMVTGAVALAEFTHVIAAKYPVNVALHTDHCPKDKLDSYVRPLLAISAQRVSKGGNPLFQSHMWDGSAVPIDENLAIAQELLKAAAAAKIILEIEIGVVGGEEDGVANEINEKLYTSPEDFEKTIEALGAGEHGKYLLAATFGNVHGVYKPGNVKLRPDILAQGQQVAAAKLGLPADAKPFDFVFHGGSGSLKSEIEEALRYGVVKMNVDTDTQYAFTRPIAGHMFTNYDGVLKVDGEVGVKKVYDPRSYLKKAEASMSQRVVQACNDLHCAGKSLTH
Bead autofluor: counter-screen for toxin protease inhibitors: compound fluorescence | compound autofluorescence counterscreen, microsphere flow cytometry; active compounds read high | fluorescence intensity (concentration not given with the values) | 360,000 tested, 3.1% active; in the data active means fluorescence intensity above about 16000
GDH-TPI inh: GDH-TPI coupling enzyme inhibitors, primary screen, artefact control for M. tuberculosis FBA inhibitor project, biochemical, absorbance, full deck. 360,000 tested, 1.2% active. inhibition, % at 4.8 µM. GDH-TPI coupled enzyme counterscreen, NADH absorbance. AID 588335, 2011; in the data active means inhibition above about 30%;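 further: 0% = DMSO wells and 100% = wells lacking the enzyme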
Anthrax LF prot: Bacillus anthracis LF protease inhibitors, primary screen, biochemical, multiplex microsphere, MLPCN library; Lethal factor (Bacillus anthracis), P15917; multiplex microsphere protease cleavage assay; inhibition, % at 10 µM; 360,000 tested, 0.12% active; AID 588501, 2011; further: plate controls were buffer without enzyme for full effect and enzyme alone for no effect
An asterisk follows results filed as active. Compounds with a hit are over-represented: about 6.7% of the library has one in this group of screens. Unless noted, no stated cut-off is given here; in the data, active means inhibition above about 30%; inconclusive means no clear call, values can overlap the other calls; inactive means below that.

N#Cc1c(Cl)nc(N/N=C/c2ccccc2)c(Cl)c1Cl was read as BoNT F protease -7, BoNT A protease -1, Mtb FBA inh 0, Bead autofluor 2548, GDH-TPI inh 1 and Anthrax LF prot 0.
For OC(CN1CCN(c2cccc(Cl)c2)CC1)c1ccc(F)cc1 (stereo not drawn) the results were BoNT F protease -16, BoNT A protease 1, Mtb FBA inh 1, Bead autofluor 3079, GDH-TPI inh -6 and Anthrax LF prot 2.
For CCOC(=O)C1=C(C)NC(=O)NC1c1ccc(Cl)cc1Cl (stereo not drawn) the results were BoNT F protease 2, BoNT A protease 3, Mtb FBA inh 3, Bead autofluor 20836*, GDH-TPI inh 4 and Anthrax LF prot -8.
Cc1ccc2nc3c(cc(C(=O)NC4CCS(=O)(=O)C4)n3Cc3ccccc3)c(=O)n2c1 (stereo not drawn) was read as BoNT F protease 5, BoNT A protease 2, Mtb FBA inh active, Bead autofluor 5364, GDH-TPI inh 26 and Anthrax LF prot -3.
`C#CCOCCOCCOCCNc1nc(N2CCN(C(=O)[C@H](CCCCN)n3cc([C@@H](N)C(C)CC)nn3)CC2)nc(N2CCN(C(=O)[C@H](Cc3cc4ccccc4[nH]3)n3cc([C@@H](N)C(C)CC)nn3)CC2)n1` (stereo partly drawn) gave BoNT F protease -55, BoNT A protease 0, Mtb FBA inh 3, Bead autofluor 4257, GDH-TPI inh -3 and Anthrax LF prot -8.
Screening COc1cccc(C(=O)N2CCN(C3CCC(c4ccccc4)CC3)CC2)c1OC (stereo not drawn) returned BoNT F protease -9, BoNT A protease -1, Mtb FBA inh 4, Bead autofluor 2245, GDH-TPI inh 9 and Anthrax LF prot -4.
For CCCN(CCC)CCNC(=O)CCC(=O)Nc1ccc2nc(N3CCN(C)CC3)cc(C)c2c1 the results were BoNT F protease -2, BoNT A protease 0, Mtb FBA inh active, Bead autofluor 4497, GDH-TPI inh 16 and Anthrax LF prot -2.
`COc1cc(OC)c2c(C)cc(=O)oc2c1` gave BoNT F protease -7, BoNT A protease 2, Mtb FBA inh active, Bead autofluor 3354, GDH-TPI inh 21 and Anthrax LF prot 1.
Cn1c2ccccc2c2cc(/C=N/NC(=O)c3ccc(N)cc3)ccc21 was read as BoNT F protease 3, BoNT A protease -1, Mtb FBA inh 15, Bead autofluor 5983, GDH-TPI inh 36* and Anthrax LF prot -2.
CC(=O)Nc1ccc(-c2nc3ccc(NC(C)=O)cc3o2)cc1 was read as BoNT F protease 10, BoNT A protease 0, Mtb FBA inh active, Bead autofluor 3825, GDH-TPI inh 10 and Anthrax LF prot 13.
Screening C(=N\n1cnnc1)/c1ccc2c(c1)OCO2 returned BoNT F protease -3, BoNT A protease -2, Mtb FBA inh -1, Bead autofluor 24727*, GDH-TPI inh 3 and Anthrax LF prot 0.
`Cc1ccc(NC(=O)NCCCN2CCCC2=O)cc1` gave BoNT F protease 1, BoNT A protease 2, Mtb FBA inh -3, Bead autofluor 22287*, GDH-TPI inh 5 and Anthrax LF prot -2.
CCC(C)c1ccc(NC(=O)CC(C)=O)cc1 (stereo not drawn) was read as BoNT F protease -3, BoNT A protease inconclusive, Mtb FBA inh 0, Bead autofluor 22794*, GDH-TPI inh 5 and Anthrax LF prot -2.
For CCN(CC)C(=O)CSc1nc2c(sc(=S)n2CC)c(=O)n1-c1ccccc1 the results were BoNT F protease -4, BoNT A protease inconclusive, Mtb FBA inh 0, Bead autofluor 22153*, GDH-TPI inh 30 and Anthrax LF prot -7.
For COc1cc(C=C2NC(=O)NC2=O)ccc1O the results were BoNT F protease 3, BoNT A protease 0, Mtb FBA inh 4, Bead autofluor 3587, GDH-TPI inh 35* and Anthrax LF prot -6.
Screening Cc1cc(C)n2nc(SCC(=O)N(C)C3CCCCC3)nc2n1 returned BoNT F protease -7, BoNT A protease 0, Mtb FBA inh 0, Bead autofluor inconclusive, GDH-TPI inh 8 and Anthrax LF prot -2.

Compound activity as filed in PubChem.
